Only some compounds are listed: those with a hit (about 2.4% of all), similar ones and a draw of the others.
PKM2 act = PKM2 (human) enzyme activation | P14618 | purified PKM2, Kinase-Glo ATP luminescence, activation; response scale: 0% is enzyme alone, no compound | Potency, µM (highest dose often 57.5 µM), for inactives: at the top dose activation, most hits filed as activators | 260,000 tested, 0.34% active | AID 1631; also: % is scaled to controls: 0 for no effect and ±100 for the full control effect; nearly all actives have a fitted effect of over 55% in size
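Purified hPK-M2 (>95% pure) converted ADP (0.1 mM final) to ATP with 0.5 mM PEP in 50 mM imidazole pH7.2, KCl, MgCl2, Tween 20, BSA; 1 h at room temperature. ATP detected by Kinase-Glo luminescence.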
Tb PFK block = inhibitors of T. brucei phosphofructokinase. T. brucei PFK, ADP-Glo luminescence. 330,000 tested, 0.17% active. Potency, µM (titrated, usually from 57.5 µM), inactives show at the top dose activity, negative = inhibition, usual class: inhibitors;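 also: 0% = uninhibited 1x PFK enzyme wells and -100% = no-enzyme wells; nearly all actives have a fitted effect of over 60% in size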
Target sequence (O15648 whole entry, looked up): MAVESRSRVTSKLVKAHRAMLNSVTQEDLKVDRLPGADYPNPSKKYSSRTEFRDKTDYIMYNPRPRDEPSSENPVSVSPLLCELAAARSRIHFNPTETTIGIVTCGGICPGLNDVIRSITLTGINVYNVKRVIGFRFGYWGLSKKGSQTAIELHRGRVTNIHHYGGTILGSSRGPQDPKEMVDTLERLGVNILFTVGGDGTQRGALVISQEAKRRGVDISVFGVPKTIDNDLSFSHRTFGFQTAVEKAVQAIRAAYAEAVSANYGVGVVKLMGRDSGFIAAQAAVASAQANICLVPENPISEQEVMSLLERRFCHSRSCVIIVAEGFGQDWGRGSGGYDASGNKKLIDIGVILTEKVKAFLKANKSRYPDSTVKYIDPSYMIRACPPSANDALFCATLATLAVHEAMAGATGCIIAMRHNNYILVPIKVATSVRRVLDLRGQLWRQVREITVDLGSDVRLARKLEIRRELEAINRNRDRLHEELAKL
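ADP-Glo luminescence quantified ADP after 45 min at room temperature, with 1.25 nM T. brucei PFK, 0.1 mM ATP and 0.5 mM fructose-6-phosphate in pH 8.0 TEA buffer. qHTS titrations up to 57 µM; curves classified by quality.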
ELG1 DNA repair = blocks ELG1-dependent DNA repair in HEK293T cells; 330,000 tested, 2.3% active; HEK293T ELG1-luciferase reporter, luminescence, 16 h; DNA damage induced by 5-fluorouridine; Potency, µM (highest dose often 46.1 µM), without a hit: at the top dose activity change, negative = inhibition, actives largely listed as inhibitors; also: % is scaled to controls: 0 for no effect and ±100 for the full control effect; nearly all actives have a fitted effect of over 55% in size
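Quantitative HTS, concentration-response format. 2,000 cells/well co-treated with 5-fluorouridine and compound, 16 hr in 5% CO2 at 37 °C; ONE-Glo luminescence read after 30 min.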
Rango complex inh = prevents formation of the Rango-importin beta complex; Rango CFP/YFP FRET sensor + importin beta, 45 min; Potency, µM (highest dose often 92.2 µM), for the others: top-dose inhibition of complex formation; 340,000 tested, 0.031% active; AID 540263; calls by dose curve;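 also: 0% = DMSO wells and 100% = buffer wells lacking importin beta; nearly all actives have a fitted effect of over 15% in size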
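FRET biosensor Rango (snurportin 1 IBB between N-terminal EYFP and C-terminal Cerulean), 50 nM in PBS/1 mM DTT/0.02% Tween-20/0.1% BSA, preincubated 5 min RT with compound; 0.125 microM importin beta added, 45 min RT, CFP/YFP FRET ratio read.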
PGK inhibitor = blocks T. brucei phosphoglycerate kinase; P07378; PGK/GAPDH coupled, Kinase-Glo luminescence, 60 min; Potency, µM (highest dose often 57.5 µM), for inactives: at the highest dose activity change, negative = inhibition, actives largely listed as inhibitors; 380,000 tested, 0.043% active; AID 602233; also: % is scaled to controls: 0 for no effect and ±100 for the full control effect; nearly all actives have a fitted effect of over 60% in size
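Luminescent ATP detection (Kinase-Glo Plus) follows a 60-minute room-temperature incubation, with wells lacking PGK as controls. Buffer: 100 mM TEA (pH 7.6), 5 mM MgCl2, 0.01% Tween-20. Coupling enzyme GAPDH (100 nM final) supplies unstable 1,3-BPG in-well.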
Rango dissoc inh = inhibitors of RanGTP-induced Rango-importin beta complex dissociation; O95149+P62826; Biochemical FRET Rango-importin beta, RanGTP-induced dissociation; Potency, µM (series often up to 46.1 µM), without a hit: at the top dose activity change, negative = inhibition; 340,000 tested, 0.071% active; AID 540253; calls by dose curve; also: % of control where 0% means no effect; nearly all actives have a fitted effect of over 45% in size
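Rango FRET biosensor (snurportin-1 IBB flanked by N-terminal EYFP and C-terminal CFP10) at 0.1 uM, with 0.25 uM importin beta in PBS, 1mM DTT, 0.02% Tween-20, 0.1% BSA. 0.6 uM Ran, 2mM GTP and 0.2 uM RCC1 were then added for 45 min at room temperature. Inhibition read as loss of FRET rise.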
ELG1 FLuc counter = luciferase inhibition in cell-free luciferin readout for ELG1 hits | shares compounds with ELG1 DNA repair | cell-free firefly luciferase luminescence counter-screen, ViewLux | Potency, µM (top dose mostly 46.1 µM), for the others: at the top dose activity change, negative = inhibition, most hits filed as inhibitors | 350 tested, 3% active; also: % is scaled to controls: 0 for no effect and ±100 for the full control effect
ELG1 Luc conf = human ELG1 repair inhibition, luciferase-tagged ELG1 confirmation | shares compounds with ELG1 DNA repair | HEK293T ELG1-luciferase levels, luminescence; cells co-treated with 5-fluorouridine | Potency, µM (doses to about 46.1 µM), for inactives: at the highest dose activity change, negative = inhibition, actives largely listed as inhibitors | 670 tested, 68% active; also: % is scaled to controls: 0 for no effect and ±100 for the full control effect; nearly all actives have a fitted effect of over 55% in size
ELG1 MMS Luc = inhibits ELG1-dependent repair under MMS stimulation in HEK293T cells; 670 tested, 53% active; shares compounds with ELG1 DNA repair; Potency, µM (titrated, usually from 46.1 µM), inactives show at the top dose activity change, negative = inhibition, usual class: inhibitors; HEK293T luciferase-tagged ELG1 level, MMS stimulated; AID 624249; also: % is scaled to controls: 0 for no effect and ±100 for the full control effect; nearly all actives have a fitted effect of over 60% in size
ELG1 5FU viab = confirmation of ELG1 repair inhibitors: viability with 5FU | shares compounds with ELG1 DNA repair | 670 tested, under 10 active | cell viability with 5-FU, ELG1-dependent repair | Potency, µM (highest dose often 46.1 µM), for the others: top-dose activity change, negative = viability loss, hits mostly cytotoxic | AID 624250;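 also: ELG1-luc HEK293T cells cotreated with 5-fluorouridine at 10 µM final; viability measured 16 h after compound addition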
ELG1 MMS cell = confirmation of ELG1 repair inhibitors: viability with MMS | AID 624251 | Potency, µM (doses to about 46.1 µM), inactives show at the top dose activity change, negative = viability loss, hits mostly cytotoxic | shares compounds with ELG1 DNA repair | Cell viability with MMS, ELG1-dependent DNA repair | 670 tested, 33% active;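 also: ELG1-luc HEK293T cells co-treated with 10 µM MMS; viability read 16 h after compound addition; % is scaled to controls: 0 for no effect and ±100 for the full control effect; nearly all actives have a fitted effect of over 60% in size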
ELG1 unstim viab = unstimulated viability counter-screen for ELG1 repair hits; shares compounds with ELG1 DNA repair; cell viability counter-screen, unstimulated, luminescence; Potency, µM (highest dose often 45.9 µM), for inactives: at the highest dose activity change, negative = loss of viability, actives largely listed as cytotoxic; 900 tested, 8% active; AID 624252;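 also: compound exposure lasted 16 hours before reading; % is scaled to controls: 0 for no effect and ±100 for the full control effect; nearly all actives have a fitted effect of over 55% in size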
FLuc biochem = firefly luciferase inhibition counter-screen; shares compounds with ELG1 DNA repair; purified firefly luciferase, luminescence counter-screen; Potency, µM (titrated, usually from 57.5 µM), for inactives: at the top dose activity, negative = inhibition, actives largely listed as inhibitors; 350 tested, 10% active; also: % is scaled to controls: 0 for no effect and ±100 for the full control effect
Starred values were filed as active, the others as inactive; i = inactive; ? = inconclusive; · = no result shown. Unless noted, calls follow the shape of the dose curve; as a rule, active = well fitted curve in the direction sought with a large enough effect; inconclusive = small, poorly fitted or top-dose-only effect, or another doubt; inactive = no such curve, though single readings can be large; an effect the other way counts as inactive or inconclusive. Potency is read from the fitted curve at half-maximal effect.

SMILES | PKM2 act | Tb PFK block | ELG1 DNA repair | Rango complex inh | PGK inhibitor | Rango dissoc inh | ELG1 Luc conf | ELG1 MMS Luc | ELG1 5FU viab | ELG1 MMS cell | ELG1 unstim viab | others
CCN(CC)C(=O)c1sc(NC(=O)c2cccnc2)c(C(=O)OC)c1C | -2% | -5% | 2.6µM* | 0% | 1% | 5% | 3.1µM* | -10% | ? | 9% | ?
O=c1[nH]c(=O)n([C@@H]2O[C@H](CO)[C@@H](O)[C@H]2O)cc1F | · | · | · | · | · | · | · | · | · | · | ?
CSc1sc(-c2ccnc(SCCS(C)(=O)=O)n2)c(-c2ccccc2)c1C#N | 6% | 1% | 4.6µM* | -4% | -2% | -2% | 3.1µM* | 0.56µM* | 1% | 0.63µM* | ?
CC(C)c1ccc(S(=O)(=O)N2CCN(CC(=O)Nc3ccccc3C(F)(F)F)CC2)cc1 | · | · | · | · | 2% | · | · | · | · | · | ·
Cc1ccc([N+](=O)[O-])cc1Nc1nc(N2CCOCC2)nc(N2CCOCC2)n1 | -6% | -3% | 16µM* | 0% | -14% | 15% | 8.9µM* | ? | ? | ? | ? | ELG1 FLuc counter=62%;FLuc biochem=-6%
COc1cccc([C@@H]2Oc3ccc(OC)cc3C(=O)[C@H]2OC(=O)NS(=O)(=O)c2ccc(C)cc2)c1 | · | · | · | · | · | · | · | · | · | · | -2%
O=C(COc1cccc(Cl)c1)Nc1ccccc1N1CCCCC1 | · | -3% | 12% | -2% | 1% | 3% | · | · | · | · | ·
CCc1ccccc1NS(=O)(=O)c1ccc2c(c1)OCC(C(=O)N1CCCC1)O2 (stereo not drawn) | · | · | · | · | 8% | · | · | · | · | · | ·
Cc1sc(NC(=O)c2ccco2)c(C(c2cccnc2)N2CCN(c3ccc(F)cc3)CC2)c1C (stereo not drawn) | 8% | -3% | -16% | 0% | -2% | -12% | · | · | · | · | -12% | ELG1 FLuc counter=11%;FLuc biochem=-1%
COc1ccc(C(CNc2nc(-c3cccnc3)nc3ccccc23)N(C)C)cc1 (stereo not drawn) | 2% | 4% | -25% | -1% | -4% | -13% | 18µM* | ? | ? | 0% | -9% | ELG1 FLuc counter=-2%;FLuc biochem=-7%
O=C(c1ccc(-c2cc3ccccc3oc2=O)cc1)N1CCN(c2ccc(Cl)cc2[N+](=O)[O-])CC1 | -1% | 0% | 4.6µM* | 0% | i | 5% | 5µM* | -7% | ? | ? | ?
Cc1cccc(/C=C/c2onc(C)c2S(=O)(=O)N2CCC(C(=O)N3CCC(C)CC3)CC2)c1 | · | -6% | 1.8µM* | 3% | 1% | 0% | 1.3µM* | 13% | ? | -6% | ?
COc1ccc(-n2nc3c(N4CCCC(C(=O)NCc5cccc(F)c5)C4)nnc(C)c3c2C)cc1 (stereo not drawn) | · | · | · | · | -5% | · | · | · | · | · | ·
Cc1nn(-c2ccccc2)c2c1C(O)n1c(nc3ccccc31)S2 (stereo not drawn) | -10% | -1% | 2.6µM* | -5% | -8% | -27% | 16µM* | 11µM* | ? | 25µM* | ?
Cc1c(C(C)C)c(=O)n(-c2ccc(S(=O)(=O)NCc3ccccc3)cc2)n1C | -1% | 14% | 1.5µM* | 1% | 1% | 10% | ? | 1.3µM* | -5% | 1.3µM* | ?
CCOC(=O)c1c(C)[nH]c(C(=O)NNC(=O)c2ccccc2F)c1C | · | -11% | ? | 0% | 4% | -15% | · | · | · | · | -9%
COc1cc(OC)cc(-c2cc3cc4c(cc3cn2)OCO4)c1 | · | 12% | ? | 2% | -15% | 0% | · | · | · | · | ?
COc1cc(-c2nnc3sc(C4CCCCC4)nn23)cc(OC)c1OC | -5% | 1% | ? | 1% | -8% | 2% | · | · | · | · | ·
Cc1ccc(S(=O)(=O)N2CCOCC2)cc1C(=O)N1CCN(c2ccc(C(F)(F)F)cn2)CC1 | · | -2% | ? | ? | -8% | -9% | · | · | · | · | ·
CCC(C)C(NC(=O)c1ccccc1)C(=O)Nc1ccc(S(=O)(=O)Nc2cc(C)nc(C)n2)cc1 (stereo not drawn) | · | 5% | 17% | -3% | -1% | 2% | · | · | · | · | ·

Compound activity as filed in PubChem BioAssay.
